From PubChem BioAssay (Tox21)
Records with an inconclusive call do not appear. Activity calls are given as the source filed them. Calls come from the whole dose curve; as a rule, active = well fitted activation curve with a large enough effect in the repeat runs; inconclusive = weak or mixed curves, or effect the other way; inactive = no such curve, though single readings can be large or run the other way.

Experiment: qHTS assay to identify small molecule agonists of the retinoic acid receptor (RAR) signaling pathway (AID 1159553)
Conditions: C3RL4 RARE luciferase reporter, agonist, 6 h; series mostly up to 73.3 µM; activation: at the top concentration
Summary of the method: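 Compounds dissolved in DMSO were pinned onto C3RL4 cells seeded the previous day, and plates were held 6 hr at 37 C. RARE-driven luciferase output was then read by luminescence.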
% is set by controls: 0 for no effect and ±100 for the full control effect; potency is the fitted concentration of half-maximal effect.

| SMILES | activation | Potency |
| --- | --- | --- |
| Cc1c([N+](=O)[O-])c(C)c([N+](=O)[O-])c(C(C)(C)C)c1[N+](=O)[O-] | -7.97% (inactive) |  |
| CC(C)(C)c1ccc(OP(=O)(Oc2ccccc2)Oc2ccccc2)cc1 | -3.33% [at 94.8 µM] (inactive) |  |
| O=C1C[C@@H]2OCC=C3CN4CC[C@]56c7ccccc7N1[C@H]5[C@H]2[C@H]3C[C@H]46 | -2.83% (inactive) |  |
| O=c1[nH]c(Cl)c(Cl)cc1Cl | -0.689% (inactive) |  |
| C#CCC1=C(C)C(OC(=O)C2C(C=C(C)C)C2(C)C)CC1=O (stereo not given) | 1.89% (inactive) |  |
| c1ccc2nc(N3CCNCC3)ccc2c1 | 0.431% (inactive) |  |
| c1cc[n+]2c(c1)-c1cccc[n+]1CC2 | 0.201% (inactive) |  |
| Cc1c([N+](=O)[O-])cc2c(c1[N+](=O)[O-])C(C)(C)CC2(C)C | -1.62% (inactive) |  |
| O=[N+]([O-])[O-].[Tl+] | -5.56% [at 94.8 µM] (inactive) |  |
| CCCCCCC[CH2][Sn]([Cl])([Cl])[CH2]CCCCCCC | 3.8% (inactive) |  |
| [O]=[Cr](=[O])([OH])[O][Cr](=[O])(=[O])[OH] | -0.315% [at 94.8 µM] (inactive) |  |
| C=CCOC(=O)c1ccccc1N | 3.16% [at 94.8 µM] (inactive) |  |
| CCOP(=O)(OCC)Oc1nc(Cl)c(Cl)cc1Cl | -4.51% (inactive) |  |
| Brc1ccc(Oc2ccc(Br)cc2Br)c(Br)c1 |  | 13.7 µM (active) |
| CC1=C2C[C@H]3[C@@H](CC=C4C[C@@H](O)CC[C@@]43C)[C@@H]2CC[C@]12O[C@@H]1C[C@H](C)CN[C@H]1[C@H]2C | -3.93% (inactive) |  |
| Cc1cc(C2CC2)nc(Nc2ccccc2)n1 |  | 19.3 µM (active) |
| COC(=O)N(OC)c1ccccc1COc1ccn(-c2ccc(Cl)cc2)n1 | -3.28% (inactive) |  |
| CCCCC/C=C\C/C=C\C/C=C\C/C=C\CCCC(=O)NCC(=O)O | -2.47% (inactive) |  |
| CCCCCCCc1ccc(O)cc1 |  | 8.63 µM (active) |
| c1ccc(Nc2ccc(Nc3ccccc3)cc2)cc1 |  | 5.43 µM (active) |
| CCO/N=C(\CC)C1=C(O)CC(c2c(C)cc(C)cc2C)CC1=O (stereo not given) | -3.08% (inactive) |  |
| CCC(C)c1cccc(C(C)CC)c1O (stereo not given) | -5.14% (inactive) |  |
| CO/N=C(\C(=O)OC)c1ccccc1CO/N=C(\C)c1cccc(C(F)(F)F)c1 | -10% (inactive) |  |
| N#Cc1c2ccccc2cc2ccccc12 | -1.59% (inactive) |  |
| CSC(=O)c1c(C(F)F)nc(C(F)(F)F)c(C(=O)SC)c1CC(C)C | -10.2% (inactive) |  |
